The nature of test [1]: NCI Yeast Anticancer Drug Screen. Data for the rad50 strain (AID 155).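 Also: 0% = growth of vehicle-only cultures of the same strain.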 To be noted: S. cerevisiae rad50 strain growth inhibition; at 50.0 µM; active compounds read high. The method, boiled down:
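Cells are treated with compound, grown, and their growth is then scored against vehicle-only cultures of the same repair-deficient yeast strain.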

Test [2] can be described thus: NCI Yeast Anticancer Drug Screen. Data for the mec2-1 strain (AID 157). To be noted: S. cerevisiae mec2-1 strain, at 50.0 µM, active compounds read high. The method, boiled down: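 Readout is yeast growth inhibition, normalised to vehicle-treated controls, in the mec2-1 strain exposed to compound.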
Test [3] is described as follows: NCI Yeast Anticancer Drug Screen. Data for the sgs1 mgt1 strain (AID 161).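 Also: 0% = growth of cultures given vehicle only.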 To be noted: S. cerevisiae sgs1 mgt1 strain, at 50.0 µM, active compounds read high. The method, boiled down:
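Percent growth inhibition was derived by comparing compound-exposed mutant yeast with vehicle-exposed cultures. The strain carries alterations in DNA damage repair.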

The nature of test [4]: NCI Yeast Anticancer Drug Screen. Data for the cln2 rad14 strain (AID 165).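 Also: 0% = growth equal to vehicle treated cultures.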 To be noted: S. cerevisiae cln2 rad14 strain, at 50.0 µM, active compounds read high. The method, boiled down: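 Relative to vehicle controls, growth inhibition of compound-treated cln2 rad14 yeast was recorded.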
Test [5] can be described thus: NCI Yeast Anticancer Drug Screen. Data for the bub3 strain (AID 167). To be noted: S. cerevisiae bub3 mutant strain, at 50.0 µM, active compounds read high. The method, boiled down: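 Part of a panel of yeast mutants defective in DNA damage repair or cell cycle regulation. Each strain is grown with compound, and inhibition is calculated relative to solvent-treated cultures.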

Test [6] can be described thus: NCI Yeast Anticancer Drug Screen. Data for the mlh1 rad18 strain (AID 175). To be noted: S. cerevisiae mlh1 rad18 strain growth inhibition; at 50.0 µM; active compounds read high. The method, boiled down: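 Test agents were incubated with a yeast strain of defined genotype (DNA damage repair defect). Inhibition of growth was derived by comparison with vehicle-exposed cultures.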

Compounds without any hit were thinned out: in the full panel of roughly 79,000, 15% have a hit. Unmarked numbers belong to inactive results. Active and inactive are the calls of the source. Rule as the data show it: active = growth inhibition above about 70%; inactive = the rest.

Take `CCOC(=O)C/C(O)=C(\N=Nc1nc[nH]c1C(N)=O)C(=O)OCC`: the growth inhibition was 1.2% in test [1]; 23.7% in test [2]; -9.9% in test [3]; -1.8% in test [4]; 16.1% in test [5]; -0.65% in test [6].

Consider `CC(=O)Nc1ccc(S(=O)(=O)[N-]C2C(=O)c3ccccc3C(=O)C2[n+]2ccccc2)cc1` (stereo unspecified), for which the growth inhibition in test [1] is 25.4%; in test [2], 23.1%; in test [3], 28%; in test [4], -0.35%; in test [5], 27.8%; in test [6], -1.8%.

As for `CN=Cc1c(O)ccc2ccccc12.[Cu+2]`, the growth inhibition is 15.3% in test [1]; 7.6% in test [2]; 1.7% in test [3]; 6.45% in test [4]; -32.9% in test [5]; 52.9% in test [6].

Regarding `O=C1CCC2(O1)c1ccc(O)cc1Oc1cc(O)ccc12`, the growth inhibition was 1.05% in test [1]; -24.1% in test [2]; -17.4% in test [3]; -3.9% in test [4]; 7.6% in test [5]; -7.3% in test [6].

Turning to `Cc1ccccc1N1C(N)=C(C#N)C(C#N)(C#N)C1c1ccccc1` (stereo unspecified), the growth inhibition is 8.8% in test [1]; 22.2% in test [2]; -14.6% in test [3]; -10.6% in test [4]; -12.4% in test [5]; 87.8% (active) in test [6].

Consider `C[N+]1(C)CC2C3C=C(I)C(C3)C2C1` (stereo unspecified), for which the growth inhibition in test [1] was 26.8%; in test [2], 17.4%; in test [3], 15.2%; in test [4] it was 48.4%; in test [5] it was 11.9%; in test [6], 26.1%.

For `CC(=NCCN=C(C)c1ccccc1O)c1ccccc1O.[Cu]`, the growth inhibition in test [1] was -17.9%; in test [2] it was -8.05%; in test [3], 2.25%; in test [4], -23.6%; in test [5], -6.15%; in test [6], -8.55%.

In the case of `COC(=O)C(C)Oc1ccc(O)cc1` (stereo unspecified), the growth inhibition in test [1] is 21.7%; in test [2], -3%; in test [3] it was 5%; in test [4] it was 7.7%; in test [5], 19.7%; in test [6] it was 10.4%.

Regarding `NC(=O)Nc1ccccc1`, the growth inhibition in test [1] was 11.4%; in test [2] it was -8.6%; in test [3], -7.55%; in test [4] it was -34.5%; in test [5], -5.2%; in test [6] it was 14.2%.

Turning to `C/C(=N\NC(=O)c1ccccc1O)c1cccc(/C(C)=N/NC(=O)c2ccccc2O)n1.O=S(=O)([O-])[O-].[Fe+2]`, the growth inhibition in test [1] is 11.4%; in test [2], 38.8%; in test [3], 39.5%; in test [4], -0.9%; in test [5], 0.65%; in test [6] it was 40.7%.

In the case of `CCc1nc2c(c(=O)n(C)c(=O)n2C)n1C`, the growth inhibition was -2.65% in test [1]; -4.15% in test [2]; -8.45% in test [3]; -3.85% in test [4]; 2.85% in test [5]; -7.5% in test [6].

On to `CCNC(=O)NCN1CCOCC1`, for which the growth inhibition is 26.2% in test [1]; -0.5% in test [2]; 16.9% in test [3]; 9.45% in test [4]; 0.4% in test [5]; 9% in test [6].

On to `Cc1nn(-c2ccccc2)c2oc3ccccc3c(=O)c12`, for which the growth inhibition in test [1] was -25.6%; in test [2] it was -7.4%; in test [3] it was -35.5%; in test [4] it was -29.5%; in test [5], -20.9%; in test [6], -31.1%.

`CC(C)=CCC/C(C)=C/CC/C(C)=C/C1CCC(=O)C1(C)C` (stereo unspecified): the growth inhibition in test [1] is 5%; in test [2] it was -38.4%; in test [3], -43.2%; in test [4], -16.6%; in test [5] it was -33.3%; in test [6] it was -8.35%.

For `NCCNCCCCCCCCCCCCOS(=O)(=O)O`, the growth inhibition in test [1] is -32.8%; in test [2], -23.6%; in test [3], -6.35%; in test [4], -15.3%; in test [5] it was -25%; in test [6], -11.4%.

For `O=C1NN(c2ccccc2)CCO1`, the growth inhibition in test [1] is -2.45%; in test [2], -3.2%; in test [3] it was -5.25%; in test [4], -18.6%; in test [5], 0.1%; in test [6] it was 2.15%.

On to `CCCCCCCCCCCCC(CC)(C(=O)OCC)C(=O)OCC`, for which the growth inhibition is -1.6% in test [1]; -0.6% in test [2]; 13% in test [3]; -59.5% in test [4]; 1.15% in test [5]; -2% in test [6].

For `CCc1ccccc1OCc1ccccc1`, the growth inhibition is 18.4% in test [1]; 11.8% in test [2]; 14.2% in test [3]; 6.9% in test [4]; 1% in test [5]; 1.75% in test [6].

On to `COc1c2c(c(OC)c3c(=O)c4ccccc4[nH]c13)OCO2`, for which the growth inhibition was 12.6% in test [1]; -8.85% in test [2]; 26.9% in test [3]; -2.25% in test [4]; 18.2% in test [5]; 22.9% in test [6].

With `CC(CCl)NS(=O)(=O)c1ccccc1` (stereo unspecified), the growth inhibition in test [1] was 2.1%; in test [2], 2.85%; in test [3], -2.85%; in test [4], 0.85%; in test [5] it was -7.5%; in test [6], -8.05%.

Consider `O=C(O)c1ccc(C(=O)C2CC(C(=O)O)CCC2S(=O)(=O)O)cc1` (stereo unspecified), for which the growth inhibition in test [1] is -10.1%; in test [2] it was 11.8%; in test [3], -19.8%; in test [4], -30.6%; in test [5], -0.4%; in test [6], 17.1%.

In the case of `CC(=O)OC1C(C)OC(n2cnc3c(=O)[nH]cnc32)C1OC(C)=O` (stereo unspecified), the growth inhibition in test [1] is 2.95%; in test [2], -15.6%; in test [3] it was -0.45%; in test [4] it was -3.45%; in test [5], -2%; in test [6] it was 10.8%.

With `CCOC(=O)c1cc2c(ccc3cc(C(=O)OCC)[nH]c32)[nH]1`, the growth inhibition in test [1] is 21.9%; in test [2], 26.1%; in test [3], 26.8%; in test [4], 4.2%; in test [5], 24.4%; in test [6], -11.3%.

`CC1=CC(=O)c2ccc(F)cc2C1=O`: the growth inhibition in test [1] is -11.8%; in test [2] it was -3.85%; in test [3], 15%; in test [4], -2.9%; in test [5] it was -7.95%; in test [6] it was 13.8%.

As to `CC/C(=N/Nc1cn[nH]c(=O)c1Cl)c1ccccc1`, the growth inhibition in test [1] was 4.6%; in test [2] it was -0.6%; in test [3], -0.5%; in test [4], -35.6%; in test [5] it was 19%; in test [6] it was -1.5%.

On to `CC(=O)CCCS(=O)(=O)c1ccccc1`, for which the growth inhibition was -1.5% in test [1]; 14.9% in test [2]; 0.9% in test [3]; -12.7% in test [4]; -3.8% in test [5]; 5.2% in test [6].

As for `COc1cc(OC)cc(C(=O)NN)c1`, the growth inhibition in test [1] was 19%; in test [2], -2.2%; in test [3], 5.1%; in test [4] it was 17.4%; in test [5], 0.5%; in test [6], -18.6%.

For the compound `CCCCN(Cc1ccccc1)C(=O)NC(C)(C)C`, the growth inhibition in test [1] was 2.15%; in test [2], 33.9%; in test [3] it was 8.1%; in test [4] it was 3.45%; in test [5], 25.8%; in test [6], 18.6%.

For the compound `CCN(CC)CCC(=O)O`, the growth inhibition in test [1] was -13.4%; in test [2], -19.4%; in test [3] it was -7%; in test [4], 5.95%; in test [5], -10.7%; in test [6] it was -5.2%.

In the case of `N=c1c2ccccc2nc2oc3ccccc3n12`, the growth inhibition is 48.8% in test [1]; 12% in test [2]; 7.7% in test [3]; 13.2% in test [4]; 24.9% in test [5]; 6.5% in test [6].

Take `COc1cccc(CCNc2ccncc2N)c1`: the growth inhibition was -22% in test [1]; -23.7% in test [2]; -24.6% in test [3]; -52.2% in test [4]; -29.1% in test [5]; 12.9% in test [6].

Take `CN1C(=O)N(C)C2(CCN(CC(CC3OCCO3)c3ccc(F)cc3)CC2)C1=O` (stereo unspecified): the growth inhibition is -15.8% in test [1]; 7.85% in test [2]; 0.4% in test [3]; 2.5% in test [4]; -6.8% in test [5]; -1.55% in test [6].

On to `Cc1cccc([B-]23OCC[N+]2(CNC(=O)c2ccccc2O)CCO3)c1` (stereo unspecified), for which the growth inhibition is -21.6% in test [1]; -19.8% in test [2]; -7.5% in test [3]; -11.6% in test [4]; -18.4% in test [5]; -16.8% in test [6].

Consider `COC1=CC(=O)O/C1=C(\OC)C1OC1c1ccccc1` (stereo unspecified), for which the growth inhibition in test [1] was -4%; in test [2], -7.25%; in test [3], 2.9%; in test [4], -1.35%; in test [5], -6.5%; in test [6], -24.9%.

Take `O=C(O)c1cc2ccccc2c(N=Nc2cc(C(F)(F)F)ccc2Cl)c1O`: the growth inhibition in test [1] is -12.2%; in test [2], -9.65%; in test [3], -4.05%; in test [4], 5.4%; in test [5], -6.3%; in test [6], -13.1%.

Turning to `[Cl][Pt+2][Cl].[NH-]C1CCC1.[NH2-]`, the growth inhibition in test [1] is 3.25%; in test [2], -3.5%; in test [3] it was -3.85%; in test [4], 18.4%; in test [5], -16.1%; in test [6], -66.6%.

With `COc1ccc([N+](=O)[O-])cc1NC(=O)c1ccc(Cl)cc1`, the growth inhibition in test [1] was 12%; in test [2], 29.7%; in test [3], 35.6%; in test [4] it was 16.9%; in test [5], 28%; in test [6], 34.8%.

Regarding `CN(C)c1ccn(C2OC(CO)C(O)C2SC(C)(C)C)c(=O)n1` (stereo unspecified), the growth inhibition was -1.2% in test [1]; 3.95% in test [2]; -2.05% in test [3]; 10.8% in test [4]; -1.25% in test [5]; 13.8% in test [6].

Consider `COc1ccc(NC(=O)C(F)(F)F)cc1`, for which the growth inhibition in test [1] was 9.3%; in test [2] it was 3.85%; in test [3] it was 10.4%; in test [4], -2.2%; in test [5] it was 0.55%; in test [6] it was 1.75%.

In the case of `CCOC1Oc2ccccc2-c2nc(C)c(C#N)cc21` (stereo unspecified), the growth inhibition is 1.65% in test [1]; 7.75% in test [2]; 15.9% in test [3]; -66.5% in test [4]; 15.8% in test [5]; 12.4% in test [6].

Turning to `CC(=O)OCCC(C)Nc1ccnc2cc(Cl)ccc12` (stereo unspecified), the growth inhibition in test [1] was -11.7%; in test [2] it was -7.45%; in test [3], 6.35%; in test [4] it was 13.2%; in test [5] it was -3.75%; in test [6] it was 12.2%.
